# According to the supplement of paper PMC8728848:
# The full list was thinned out, with the strongest signals kept by preference.
# Columns and labels:
# Assay in all cases: glycan array binding signal (z-score within array); higher = stronger binding
# Conditions in all cases: glycan notation: IUPAC condensed, linker removed
# [1] = target: Fuc(a1-2)Gal(b1-3)[Fuc(a1-4)]GlcNAc
# In short: (§1)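 The binding signal is a Z-score computed within each array and averaged over linkers. Arrays of the same protein sequence at different concentrations or buffers were also averaged together. Data originate from 3228 arrays in the Consortium for Functional Glycomics database, kept only where the protein sequence was available.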
# Fuc(a1-2)Gal(b1-4)Glc = target: Fuc(a1-2)Gal(b1-4)Glc
# In short: as §1
# [2] = target: Fuc(a1-2)Gal6S(b1-4)GlcNAc
# In short: as §1
# [3] = target: Fuc(a1-2)[Gal(a1-3)]Gal(b1-4)GlcNAc
# In short: as §1
# [4] = target: Fuc(a1-2)[Gal(a1-3)]Gal(b1-4)GlcNAc(b1-2)Man(a1-3)[Fuc(a1-2)[Gal(a1-3)]Gal(b1-4)GlcNAc(b1-2)Man(a1-6)]Man(b1-4)GlcNAc(b1-4)GlcNAc
# In short: as §1
# [5] = target: Fuc(a1-2)[Gal(a1-3)]Gal(b1-4)GlcNAc(b1-3)GalNAc
# In short: as §1
# [6] = target: Fuc(a1-2)[Gal(a1-3)]Gal(b1-4)[Fuc(a1-3)]Glc
# In short: as §1
# [7] = target: Fuc(a1-2)[GalNAc(a1-4)]Gal(b1-4)GlcNAc
# In short: as §1
# [8] = target: Fuc(a1-3)[Gal(b1-4)]Glc6S
# In short: as §1
# [9] = target: Gal(a1-3)Fuc(a1-2)Gal(b1-4)GlcNAc(b1-3)[Gal(a1-3)Fuc(a1-2)Gal(b1-4)GlcNAc(b1-6)]GalNAc
# In short: as §1
# Gal(a1-3)Gal(b1-4)GlcNAc = target: Gal(a1-3)Gal(b1-4)GlcNAc
# In short: as §1
# [10] = target: Gal(a1-4)Gal(b1-3)GlcNAc(b1-2)Man(a1-3)[Gal(a1-4)Gal(b1-3)GlcNAc(b1-2)Man(a1-6)]Man(b1-4)GlcNAc(b1-4)GlcNAc
# In short: as §1
# Gal(a1-4)GlcNAc = target: Gal(a1-4)GlcNAc
# In short: as §1
# [11] = target: Gal(b1-3)Gal(b1-4)GlcNAc(b1-2)Man(a1-3)[Gal(b1-3)Gal(b1-4)GlcNAc(b1-2)Man(a1-6)]Man(b1-4)GlcNAc(b1-4)GlcNAc
# In short: as §1
# Gal(b1-3)GlcNAc = target: Gal(b1-3)GlcNAc
# In short: as §1
# [12] = target: Gal(b1-3)GlcNAc(b1-2)Man(a1-3)[Gal(b1-3)GlcNAc(b1-2)Man(a1-6)]Man(b1-4)GlcNAc(b1-4)[Fuc(a1-6)]GlcNAc
# In short: as §1
# [13] = target: Gal(b1-3)GlcNAc(b1-3)Gal(b1-4)GlcNAc
# In short: as §1
# [14] = target: Gal(b1-3)[Fuc(a1-4)]GlcNAc(b1-2)Man(a1-3)[Gal(b1-3)[Fuc(a1-4)]GlcNAc(b1-2)Man(a1-6)]Man(b1-4)GlcNAc(b1-4)[Fuc(a1-6)]GlcNAc
# In short: as §1
# [15] = target: Gal(b1-4)GlcNAc(b1-3)Gal(b1-4)Glc
# In short: as §1
# [16] = target: Gal(b1-4)GlcNAc(b1-3)GalNAc
# In short: as §1
# [17] = target: GalNAc(a1-3)Fuc(a1-2)Gal(b1-4)GlcNAc(b1-3)[GalNAc(a1-3)Fuc(a1-2)Gal(b1-4)GlcNAc(b1-6)]GalNAc
# In short: as §1
# GalNAc(b1-4)Gal(b1-4)Glc = target: GalNAc(b1-4)Gal(b1-4)Glc
# In short: as §1
# GlcA(b1-3)Gal = target: GlcA(b1-3)Gal
# In short: as §1
# GlcNAc(b1-3)Gal(b1-4)Glc = target: GlcNAc(b1-3)Gal(b1-4)Glc
# In short: as §1
# Kdn(a2-3)Gal(b1-4)Glc = target: Kdn(a2-3)Gal(b1-4)Glc
# In short: as §1
# Kdn(a2-6)Gal(b1-4)GlcNAc = target: Kdn(a2-6)Gal(b1-4)GlcNAc
# In short: as §1
# [18] = target: Neu5Ac(a2-3)Gal(b1-4)GlcNAc(b1-3)Gal(b1-4)[Fuc(a1-3)]GlcNAc
# In short: as §1
# [19] = target: Neu5Ac(a2-3)[GalNAc(b1-4)]Gal(b1-4)GlcNAc(b1-3)GalNAc
# In short: as §1
# Neu5Ac(a2-6)GalNAc = target: Neu5Ac(a2-6)GalNAc
# In short: as §1
# [20] = target: Neu5Ac9Ac(a2-3)Gal(b1-4)GlcNAc
# In short: as §1
# [21] = target: Neu5Gc(a2-3)Gal(b1-4)GlcNAc
# In short: as §1
# [22] = target: Neu5Gc(a2-6)Gal(b1-4)GlcNAc
# In short: as §1
# [23] = target: Fuc(a1-2)[Gal(a1-3)]Gal(b1-4)[Fuc(a1-3)]GlcNAc
# In short: as §1
# [24] = target: Fuc(a1-3)[Gal(b1-4)]GlcNAc(b1-3)Gal(b1-3)[Fuc(a1-4)]GlcNAc
# In short: as §1
# [25] = target: Fuc(a1-3)[Gal(b1-4)]GlcNAc(b1-4)Gal(b1-4)[Fuc(a1-3)]GlcNAc
# In short: as §1
# Fuc(a1-4)GlcNAc = target: Fuc(a1-4)GlcNAc
# In short: as §1
# [26] = target: Gal(a1-3)[Gal(a1-4)]Gal(b1-4)GlcNAc
# In short: as §1
# Gal(b1-2)Gal = target: Gal(b1-2)Gal
# In short: as §1
# [27] = target: Gal(b1-4)GlcNAc(b1-6)[Gal(b1-3)]GalNAc
# In short: as §1
# [28] = target: Man(a1-2)Man(a1-6)[Man(a1-3)]Man(a1-6)[Man(a1-2)Man(a1-2)Man(a1-3)]Man
# In short: as §1
# Man(a1-3)[Man(a1-6)]Man = target: Man(a1-3)[Man(a1-6)]Man
# In short: as §1
# [29] = target: Man(a1-3)[Man(a1-6)]Man(a1-6)[Man(a1-2)Man(a1-3)]Man(b1-4)GlcNAc(b1-4)GlcNAc
# In short: as §1
# [30] = target: Man(a1-3)[Man(a1-6)]Man(a1-6)[Man(a1-3)]Man
# In short: as §1
# [31] = target: Man(a1-3)[Man(a1-6)]Man(a1-6)[Man(a1-3)]Man(b1-4)GlcNAc(b1-4)GlcNAc
# In short: as §1
# [32] = target: Man(a1-3)[Man(a1-6)]Man(b1-4)GlcNAc(b1-4)GlcNAc
# In short: as §1
# [33] = target: Neu5Ac(a2-3)Gal(b1-3)GalNAc6S
# In short: as §1
# [34] = target: Neu5Ac(a2-3)Gal6S(b1-4)GlcNAc
# In short: as §1
# [35] = target: Neu5Ac(a2-3)[GalNAc(b1-4)]Gal(b1-4)Glc
# In short: as §1
# [36] = target: Neu5Ac(a2-3)[GalNAc(b1-4)]Gal(b1-4)GlcNAc
# In short: as §1
# [37] = target: Neu5Ac(a2-6)Gal(b1-4)GlcNAc
# In short: as §1
# [38] = target: Neu5Ac(a2-6)Gal(b1-4)GlcNAc(b1-2)Man(a1-6)[Gal(b1-4)GlcNAc(b1-2)Man(a1-3)]Man(b1-4)GlcNAc(b1-4)GlcNAc
# In short: as §1
# [39] = target: Neu5Ac(a2-8)Neu5Ac(a2-8)Neu5Ac(a2-8)Neu5Ac(a2-3)[GalNAc(b1-4)]Gal(b1-4)Glc
# In short: as §1
binder,measurement,setting,value
SCA (Schizophyllum commune) (protein) MGIDQGVYLITNAGSGTAATLKDGYVKGWERIKGKEQLNQLWFVKSVKTSASDPGYAAFNLATNKVLDLEKGLADRGTPILGWDYHEGDNQHWVIKKQADGKYYKIQSVKTQTFVDLNNGGKDNGTKIQGWVGSWDETNSHQRWVFNQFSATGSRIKSILDTHPKIHGKVIVEWPDRIYFTPDQYIFEAIWAKTGLADIKPRDPLFQSEAYEKVFKGWVVSRAQEIIKVDGFDILVGSLSLVEKSTQKIKVLDVSVRTSDDKSPDLSQIVFFDPESGRTLVDIPEGYEVNSVII,glycan array binding signal (z-score),[1],-0.163
same,glycan array binding signal (z-score),Fuc(a1-2)Gal(b1-4)Glc,-0.153
same,glycan array binding signal (z-score),[2],-0.161
same,glycan array binding signal (z-score),[3],5.61
same,glycan array binding signal (z-score),[4],7.08
same,glycan array binding signal (z-score),[5],2.52
same,glycan array binding signal (z-score),[6],-0.163
same,glycan array binding signal (z-score),[7],0.703
same,glycan array binding signal (z-score),[8],-0.16
same,glycan array binding signal (z-score),[9],6.72
same,glycan array binding signal (z-score),Gal(a1-3)Gal(b1-4)GlcNAc,8.25
same,glycan array binding signal (z-score),[10],3.68
same,glycan array binding signal (z-score),Gal(a1-4)GlcNAc,-0.135
same,glycan array binding signal (z-score),[11],11.4
same,glycan array binding signal (z-score),Gal(b1-3)GlcNAc,-0.162
same,glycan array binding signal (z-score),[12],-0.159
same,glycan array binding signal (z-score),[13],-0.158
same,glycan array binding signal (z-score),[14],-0.054
same,glycan array binding signal (z-score),[15],-0.16
same,glycan array binding signal (z-score),[16],-0.159
same,glycan array binding signal (z-score),[17],0.835
same,glycan array binding signal (z-score),GalNAc(b1-4)Gal(b1-4)Glc,-0.162
same,glycan array binding signal (z-score),GlcA(b1-3)Gal,8.44
same,glycan array binding signal (z-score),GlcNAc(b1-3)Gal(b1-4)Glc,-0.158
same,glycan array binding signal (z-score),Kdn(a2-3)Gal(b1-4)Glc,-0.152
same,glycan array binding signal (z-score),Kdn(a2-6)Gal(b1-4)GlcNAc,-0.162
same,glycan array binding signal (z-score),[18],-0.164
same,glycan array binding signal (z-score),[19],-0.161
same,glycan array binding signal (z-score),Neu5Ac(a2-6)GalNAc,-0.162
same,glycan array binding signal (z-score),[20],-0.16
same,glycan array binding signal (z-score),[21],-0.161
same,glycan array binding signal (z-score),[22],-0.162
HFR-1 (Triticum aestivum) (protein) MSPQSFTLETTTTTPAAKGSDPSYFQSAPACHEMIQHKELLLHLYAYQNVQKTPDANQAVIVESKRPECFGILAANDWTVYDGPAHNANLVAHAQGLHLGASMAKENWFICFNMVFVNQRFTGSSFKVMGDFQGTAHNGEWAIVGGTGEFAYAQGVIAFKKTQQSERNARMELHVRAMCLSFLRPLLSLGDGSAVAKIGPWGKMSGELLDIPSTPQRLERITIRHGVVIDSLAFSFIDKAGEPYNVGPWGGRRGDNKDTIELAPSEIVTEVSGTVGIFAEDNVEYNAIASLTITTNHRPYGPFGETQSTPFSVPVQDNNNIVGFFACAGKYVEALGVYVRSPVST,glycan array binding signal (z-score),[1],-0.201
same,glycan array binding signal (z-score),[23],-0.225
same,glycan array binding signal (z-score),[24],-0.224
same,glycan array binding signal (z-score),[25],-0.165
same,glycan array binding signal (z-score),Fuc(a1-4)GlcNAc,-0.057
same,glycan array binding signal (z-score),[26],-0.199
same,glycan array binding signal (z-score),Gal(a1-4)GlcNAc,-0.22
same,glycan array binding signal (z-score),Gal(b1-2)Gal,0.042
same,glycan array binding signal (z-score),[27],-0.206
same,glycan array binding signal (z-score),[28],-0.214
same,glycan array binding signal (z-score),Man(a1-3)[Man(a1-6)]Man,4.93
same,glycan array binding signal (z-score),[29],6.43
same,glycan array binding signal (z-score),[30],7.26
same,glycan array binding signal (z-score),[31],7.87
same,glycan array binding signal (z-score),[32],5.48
same,glycan array binding signal (z-score),[33],-0.218
same,glycan array binding signal (z-score),[34],-0.213
same,glycan array binding signal (z-score),[35],-0.024
same,glycan array binding signal (z-score),[36],-0.165
same,glycan array binding signal (z-score),[37],-0.223
same,glycan array binding signal (z-score),[38],-0.222
same,glycan array binding signal (z-score),[39],0.01
same,glycan array binding signal (z-score),[21],-0.221
